Active and inactive are the calls of the source. Rule for the calls: active = hit-call score of the fitted dose curve at least 0.9, where 1 is the maximum; inactive = score below 0.9.

Among the data in PubChem BioAssay (EPA / NIEHS) are AC50 and outcome values, retold here.

Read-out in one assay: Vascular cell adhesion molecule 1 (VCAM1), VCAM1 (gene 7412)
Description: BSK_hDFCGF_VCAM1: BioMAP Diversity Plus: hDFCGF Assay for Vascular cell adhesion molecule 1 (VCAM1) Biomarker Activity (AID 2283065).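 For AC50: VCAM-1 protein level quantified by ELISA after 24 h chemical exposure.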 The note with it: primary human foreskin fibroblasts; actives raise or lower the signal. The essentials:
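ELISA readout of VCAM-1 on human dermal fibroblast primary cultures, 24 h after chemical exposure. Gain or loss of signal fitted in both directions against DMSO baseline.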
One may read the AC50 as the midpoint of the concentration-response curve, whichever way the signal moves. On to `Oc1ccccc1O`, for which the AC50 was 2.5 µM (active).

`CCN(CC)CCOc1ccc(C(=C(Cl)c2ccccc2)c2ccccc2)cc1`: the AC50 is 14.1 µM (active).

Regarding `CC(COCC(C)OC(=O)c1ccccc1)OC(=O)c1ccccc1` (stereo not drawn), the outcome was inactive.

Turning to `CC(C)OC(=O)C(C)(C)Oc1ccc(C(=O)c2ccc(Cl)cc2)cc1`, the result was inactive.

Regarding `Cc1cc(Cc2ccc(N)c(C)c2)ccc1N`, the result was inactive.

As for `C/C=C/C=C/C(=O)O`, the outcome was inactive.

On to `CCCCCCCCCCCCCCCCO`, for which the outcome was inactive.

For `CC(=O)OC1CC(C)OC(C)O1` (stereo not drawn), the outcome was inactive.

Turning to `O=C(Oc1ccccc1)c1cccc(C(=O)Oc2ccccc2)c1`, the outcome was inactive.

As for `CC(C)(C)c1ccccc1`, the result was inactive.

As to `O=C1OC(c2ccc(O)cc2)(c2ccc(O)cc2)c2ccccc21`, the AC50 was 31.2 µM (active).

As for `CCOCCOCCO`, the outcome was inactive.

As to `CC(C)(O)c1ccc(CNC(=O)c2cccnc2Oc2ccc(F)cc2)cc1`, the result was inactive.

As to `CC(C)COC(=O)CCCCC(=O)OCC(C)C`, the outcome was inactive.

Regarding `CC(=O)[C@@]1(O)CC[C@H]2[C@@H]3CCC4=CC(=O)CC[C@]4(C)[C@H]3CC[C@@]21C`, the result was inactive.

Take `COC(=O)CCC(=O)OC`: the result was inactive.

On to `CO[C@@H]1COCC[C@@H]1N[C@@H]1CC[C@@](C(=O)N2CCc3ncc(C(F)(F)F)cc3C2)(C(C)C)C1`, for which the result was inactive.

`CCc1cc(C2=C(C(=O)O)N(c3ccccc3C(F)(F)F)S(=O)(=O)c3ccccc32)cc2c1OCO2`: the result was inactive.

Take `O=C(O)c1[nH]n(-c2ccc(S(=O)(=O)O)cc2)c(=O)c1N=Nc1ccc(S(=O)(=O)O)cc1`: the outcome was inactive.

Turning to `Cc1ccc(-c2cc(C(F)(F)F)nn2-c2ccc(S(N)(=O)=O)cc2)cc1`, the result was inactive.

With `CC(=O)OCC(COC(C)=O)OC(C)=O`, the result was inactive.

`O=C(N[C@@H](c1ccccc1)[C@@H]1CCCCN1)c1cccc(C(F)(F)F)c1Cl`: the result was inactive.

For `O=C(O)CC(O)(CC(=O)O)C(=O)O`, the outcome was inactive.

Regarding `Cc1cn([C@H]2C=C[C@@H](CO)O2)c(=O)[nH]c1=O`, the result was inactive.

For the compound `CCCC(=O)O`, the outcome was inactive.

As to `O=[Si]=O`, the outcome was inactive.

Turning to `CC(C)c1cccc(C(C)C)c1NC(=O)NS(=O)(=O)c1cc(C(C)(C)O)co1`, the outcome was inactive.

With `CC(=O)CC(c1ccccc1)c1c(O)c2ccccc2oc1=O` (stereo not drawn), the result was inactive.

Regarding `Nc1nc(Cl)nc2c1ncn2[C@H]1C[C@H](O)[C@@H](CO)O1`, the result was inactive.

Turning to `CCCCCCCCCCCCCCOS(=O)(=O)O`, the AC50 was 7.85 µM (active).

Read-out in the next assay: Plasminogen activator inhibitor-1 (PAI1), SERPINE1 (gene 5054)
Description: BSK_hDFCGF_PAI1: BioMAP Diversity Plus: hDFCGF Assay for Plasminogen activator inhibitor-1 (PAI1) Biomarker Activity (AID 2283066). The note with it: primary human foreskin fibroblasts; actives raise or lower the signal. The essentials: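 Human foreskin fibroblasts in the hDFCGF system were dosed with compound for 24 h; PAI-1 was quantified by ELISA. Bidirectional curve fitting used DMSO as negative control and baseline.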
With `Oc1ccccc1O`, the outcome was inactive.

Take `CCN(CC)CCOc1ccc(C(=C(Cl)c2ccccc2)c2ccccc2)cc1`: the AC50 is 9.48 µM (active).

Regarding `CC(COCC(C)OC(=O)c1ccccc1)OC(=O)c1ccccc1` (stereo not drawn), the outcome was inactive.

For `CC(C)OC(=O)C(C)(C)Oc1ccc(C(=O)c2ccc(Cl)cc2)cc1`, the AC50 was 3.97 µM (active).

As for `Cc1cc(Cc2ccc(N)c(C)c2)ccc1N`, the result was inactive.

`C/C=C/C=C/C(=O)O`: the outcome was inactive.

In the case of `CCCCCCCCCCCCCCCCO`, the outcome was inactive.

Take `CC(=O)OC1CC(C)OC(C)O1` (stereo not drawn): the AC50 was 0.523 µM (active).

For `O=C(Oc1ccccc1)c1cccc(C(=O)Oc2ccccc2)c1`, the outcome was inactive.

`CC(C)(C)c1ccccc1`: the result was inactive.

Turning to `O=C1OC(c2ccc(O)cc2)(c2ccc(O)cc2)c2ccccc21`, the outcome was inactive.

As for `CCOCCOCCO`, the result was inactive.

In the case of `CC(C)(O)c1ccc(CNC(=O)c2cccnc2Oc2ccc(F)cc2)cc1`, the AC50 was 0.457 µM (active).

In the case of `CC(C)COC(=O)CCCCC(=O)OCC(C)C`, the outcome was inactive.

For `CC(=O)[C@@]1(O)CC[C@H]2[C@@H]3CCC4=CC(=O)CC[C@]4(C)[C@H]3CC[C@@]21C`, the result was inactive.

In the case of `COC(=O)CCC(=O)OC`, the outcome was inactive.

Take `CO[C@@H]1COCC[C@@H]1N[C@@H]1CC[C@@](C(=O)N2CCc3ncc(C(F)(F)F)cc3C2)(C(C)C)C1`: the result was inactive.

As to `CCc1cc(C2=C(C(=O)O)N(c3ccccc3C(F)(F)F)S(=O)(=O)c3ccccc32)cc2c1OCO2`, the outcome was inactive.

Consider `O=C(O)c1[nH]n(-c2ccc(S(=O)(=O)O)cc2)c(=O)c1N=Nc1ccc(S(=O)(=O)O)cc1`, for which the result was inactive.

As to `Cc1ccc(-c2cc(C(F)(F)F)nn2-c2ccc(S(N)(=O)=O)cc2)cc1`, the result was inactive.

Turning to `CC(=O)OCC(COC(C)=O)OC(C)=O`, the result was inactive.

On to `O=C(N[C@@H](c1ccccc1)[C@@H]1CCCCN1)c1cccc(C(F)(F)F)c1Cl`, for which the AC50 is 9.69 µM (active).

With `O=C(O)CC(O)(CC(=O)O)C(=O)O`, the result was inactive.

Regarding `Cc1cn([C@H]2C=C[C@@H](CO)O2)c(=O)[nH]c1=O`, the result was inactive.

Regarding `CCCC(=O)O`, the outcome was inactive.

For `O=[Si]=O`, the outcome was inactive.

Regarding `CC(C)c1cccc(C(C)C)c1NC(=O)NS(=O)(=O)c1cc(C(C)(C)O)co1`, the result was inactive.

For `CC(=O)CC(c1ccccc1)c1c(O)c2ccccc2oc1=O` (stereo not drawn), the result was inactive.

For the compound `Nc1nc(Cl)nc2c1ncn2[C@H]1C[C@H](O)[C@@H](CO)O1`, the AC50 is 10.2 µM (active).

As to `CCCCCCCCCCCCCCOS(=O)(=O)O`, the AC50 was 9.05 µM (active).

Read-out in another assay: Intercellular Adhesion Molecule 1 (ICAM1), ICAM1 (gene 3383)
Nature of the assay: BSK_KF3CT_ICAM1: BioMAP Diversity Plus: KF3CT Assay for Intercellular Adhesion Molecule 1 (ICAM1) Biomarker Activity (AID 2283067). The following applies: primary human keratinocytes with fibroblasts; actives raise or lower the signal. The essentials: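 Cell-surface ICAM-1 was measured by ELISA 24 h after dosing primary human skin keratinocytes co-cultured with fibroblasts. Parallel SRB staining tracked overt cytotoxicity. Gain or loss of signal was fitted relative to DMSO.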
As for `Oc1ccccc1O`, the AC50 was 4.58 µM (active).

As for `CCN(CC)CCOc1ccc(C(=C(Cl)c2ccccc2)c2ccccc2)cc1`, the AC50 is 14 µM (active).

As to `CC(COCC(C)OC(=O)c1ccccc1)OC(=O)c1ccccc1` (stereo not drawn), the result was inactive.

With `CC(C)OC(=O)C(C)(C)Oc1ccc(C(=O)c2ccc(Cl)cc2)cc1`, the result was inactive.

As for `Cc1cc(Cc2ccc(N)c(C)c2)ccc1N`, the result was inactive.

For the compound `C/C=C/C=C/C(=O)O`, the result was inactive.

In the case of `CCCCCCCCCCCCCCCCO`, the result was inactive.

With `CC(=O)OC1CC(C)OC(C)O1` (stereo not drawn), the outcome was inactive.

Take `O=C(Oc1ccccc1)c1cccc(C(=O)Oc2ccccc2)c1`: the result was inactive.

Regarding `O=C1OC(c2ccc(O)cc2)(c2ccc(O)cc2)c2ccccc21`, the result was inactive.

Take `CCOCCOCCO`: the result was inactive.

Consider `CC(C)(O)c1ccc(CNC(=O)c2cccnc2Oc2ccc(F)cc2)cc1`, for which the result was inactive.

With `CC(=O)[C@@]1(O)CC[C@H]2[C@@H]3CCC4=CC(=O)CC[C@]4(C)[C@H]3CC[C@@]21C`, the outcome was inactive.

With `CCc1cc(C2=C(C(=O)O)N(c3ccccc3C(F)(F)F)S(=O)(=O)c3ccccc32)cc2c1OCO2`, the outcome was inactive.

As to `O=C(N[C@@H](c1ccccc1)[C@@H]1CCCCN1)c1cccc(C(F)(F)F)c1Cl`, the AC50 is 30.7 µM (active).

With `O=C(O)CC(O)(CC(=O)O)C(=O)O`, the result was inactive.

With `O=[Si]=O`, the result was inactive.

In the case of `CC(=O)CC(c1ccccc1)c1c(O)c2ccccc2oc1=O` (stereo not drawn), the result was inactive.
